# PLK1 PBD inh – PLK1 (human) polo-box domain binding inhibition; Plk1 PBD binding of FITC phosphopeptide, fluorescence polarization; Potency, µM, without a hit: max response, negative = inhibition, actives largely listed as inhibitors; P53350; 360,000 compounds, 2.8% hits; note: series mostly up to about 57 µM; nearly all actives have a fitted effect of over 65% in size
# TrxR1 substrate – is turned over as a substrate by rat TrxR1 | Potency, µM (series often up to 114 µM), inactives show at the top dose activity change, negative = substrate turnover | 390,000 compounds, 0.01% hits | purified TrxR1 substrate turnover, NADPH consumption readout | O89049; note: nearly all actives have a fitted effect of over 50% in size
#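 Rat TrxR1, dispensed at 90 nM, was prereduced with 400 uM NADPH (final) for 5 min at ~22 deg C, then incubated with compound 15 min before 400 uM selenite. A first-read NADPH fluorescence drop versus no-compound background flagged substrates.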
# VDR inhibitor – inhibitors of human vitamin D receptor | VDR-SRC2-3 peptide fluorescence polarization, 2 h | Potency, µM, for inactives: max response, negative = inhibition, hits mostly inhibitors | AID 504847 | P11473 | 400,000 compounds, 0.93% hits
#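 Inhibition of the VDR/SRC2-3 peptide interaction is quantified by fluorescence polarization. Compounds (23 nl, pintool) incubate with the reagents for 2 hours at ambient room temperature.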
# Sfp PPTase inh – inhibitors of Bacillus subtilis Sfp phosphopantetheinyl transferase; Q9F4F7; Biochemical Sfp PPTase activity, qHTS; Potency, µM, inactives show largest response in the series, negative = inhibition, most hits filed as inhibitors; 310,000 compounds, 3.5% hits; AID 1490;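 note: the enzyme is Sfp with the accession as filed and its product quenches rhodamine fluorescence; 0% = enzyme reaction without inhibitor and -100% = no enzyme wells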
#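 With Hepes-Na pH 7.6 buffer containing 10 mM MgCl2, Sfp (15 nM) modified BHQ-2-YbbR (12.5 uM) using rhodamine-CoA (5 uM). Two reads 30 minutes apart at 525/598 nm yielded each well's rate.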
# rTrxR1 inhibitor – inhibitors of rat thioredoxin reductase 1; O89049; recombinant rTrxR1, NADPH fluorescence consumption, selenite substrate; Potency, µM (titrated, usually from 114 µM), without a hit: at the top dose activity change, negative = inhibition, actives largely listed as inhibitors; 390,000 compounds, 1% hits; AID 588453; note: nearly all actives have a fitted effect of over 65% in size
#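 Rat TrxR1 (90 nM in the dispensed reagent) was pre-reduced with 400 uM NADPH for 5 min at room temperature, then incubated with compound for 15 min. After 400 uM selenite was added, NADPH fluorescence (Ex 340/Em 450 nm) was followed for 8 min.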
# mIDH1 inhibitor – inhibitors of human mutant IDH1 R132H; AID 602179; O75874; 390,000 compounds, 0.093% hits; IDH1-R132H enzyme, NADPH consumption, diaphorase/resazurin fluorescence; Potency, µM (titrated, usually from 76.6 µM), without a hit: top-dose activity change, negative = inhibition, usual class: inhibitors; note: nearly all actives have a fitted effect of over 65% in size
# Target sequence (O75874 whole entry R132H, stated change not applied): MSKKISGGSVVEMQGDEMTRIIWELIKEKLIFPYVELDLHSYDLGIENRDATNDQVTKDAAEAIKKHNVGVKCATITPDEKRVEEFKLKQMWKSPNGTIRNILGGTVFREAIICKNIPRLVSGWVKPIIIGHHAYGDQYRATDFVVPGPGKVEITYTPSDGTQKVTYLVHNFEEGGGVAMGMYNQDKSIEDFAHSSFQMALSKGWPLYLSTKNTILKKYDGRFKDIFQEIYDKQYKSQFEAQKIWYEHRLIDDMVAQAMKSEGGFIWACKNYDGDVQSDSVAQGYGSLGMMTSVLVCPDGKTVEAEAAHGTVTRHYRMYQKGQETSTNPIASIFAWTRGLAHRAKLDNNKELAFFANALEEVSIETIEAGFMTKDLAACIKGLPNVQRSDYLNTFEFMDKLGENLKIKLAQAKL
#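 IDH1-R132H (0.5 ug/mL dispensed) in pH 7.5 Tris buffer was preincubated 30 min with compound, then given a substrate mix of 0.016 mM NADPH and 2 mM alpha-KG for 80 min at room temperature; remaining NADPH was read by diaphorase/resazurin fluorescence.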
# Numbers without * were called inactive; i = inactive; ? = inconclusive; . = no result given; [ ] = dose if it differs, or a comment. A selection: hits, their analogues and other compounds. The true share with any hit is near 5.2%. Calls come from the whole dose curve; as a rule, active = well fitted curve in the direction sought with a large enough effect; inconclusive = small, poorly fitted or top-dose-only effect, or another doubt; inactive = no such curve, though single readings can be large; an effect the other way counts as inactive or inconclusive. Unless noted, % is set by controls: 0 for no effect and ±100 for the full control effect; potency is the fitted concentration of half-maximal effect.
SMILES,PLK1 PBD inh,TrxR1 substrate,VDR inhibitor,Sfp PPTase inh,rTrxR1 inhibitor,mIDH1 inhibitor
CC(C)C[C@H]1CN(CCCC[C@@H]2CNC(=O)C(=O)N2CCc2ccccc2)C(=O)C(=O)N1CCc1ccc(O)cc1,-6.0%,.,.,.,.,.
COc1ccc(/C=C2/SC(=S)N(NS(=O)(=O)c3ccc(C)cc3)C2=O)cc1,23.8µM*,-9.0%,-7.8%,-9.8%,10.4%,22.4%
Cc1ccc(N2CCN(C(=O)C3CCC(=O)N(Cc4ccc(Cl)cc4)C3)CC2)c(C)c1 (configuration not stated),-2.6%,-7.6%,-13.1%,1.1%,-13.7%,0.0%
COc1ccc(C(C)=O)cc1COC(=O)c1ccc2c(c1)OCO2,-20.6%,15.0%[57.1 µM],-3.2%,-6.9%,?,1.1%
CC(Sc1nnc(C2CC2)n1C1CC1)C(=O)NC1(C#N)CCCCC1 (configuration not stated),-21.1%,4.4%,-23.7%,.,23.5%,5.3%
CCCc1cc(=O)[nH]c(SCC(=O)c2c[nH]c3ccccc23)n1,18.9µM*,2.7%,?,15.3%,19.4%[57.1 µM],0.5%
Cc1ccc(S(=O)(=O)N(C)c2ccc(OC(C)C(=O)N(C)c3ccccc3)cc2)cc1 (configuration not stated),0.7%,-9.2%[57.1 µM],1.6%,.,-2.5%,5.2%
C[C@H](NC(N)=O)C(=O)Nc1ccc(N2CCOCC2)c(S(=O)(=O)Nc2ccc(Cl)cc2)c1,2.67µM*,-1.5%,?,.,-2.7%,2.7%
O=C(NC(=S)Nc1ccc(S(=O)(=O)N2CCCC2)cc1)C1CC1,-7.3%,-5.8%,0.5%,-19.2%,-24.6%,5.8%
O=C(CSC(=O)c1ccccc1)Nc1ccccc1F,3.36µM*,-4.5%[2.29 µM],79.4µM*,.,-3.1%[2.29 µM],5.9%
COc1cccc(OC)c1C(=O)Nc1sc2c(c1C#N)CCC2,-4.7%,9.9%[57.1 µM],7.5%,39.8µM*,3.2%[57.1 µM],10.6%
O=C(CCCCC(=O)Sc1ccccc1)Sc1ccccc1,?,9.0%[57.1 µM],79.4µM*,.,16.1%[57.1 µM],0.0%
Cc1ccc(CN2CCSc3ccc(C(=O)NCc4ccccn4)cc32)cc1,-20.3%,86.1%,3.5%,50.1µM*,20.2%,-2.1%
CCC(C)Sc1nc2c([nH]c3ccccc32)c(=O)n1C (configuration not stated),-2.9%,3.2%,10.0%,5.0%,11.4%,6.6%
CC(C)c1ccc(CN(C(=O)/C=C/c2ccco2)C2CCS(=O)(=O)C2)cc1 (configuration not stated),?,0.1%[57.1 µM],?,?,14.1µM*,2.9%
COc1cccc(NS(=O)(=O)c2cc3c(cc2C)NC(=O)CO3)c1,0.1%,1.5%[57.1 µM],9.2%,14.8%,5.3%[57.1 µM],6.2%
CC(C)(C)S(=O)N1Cc2cc(C(=O)N3CCc4ccccc4C3)nc(-c3cccc(-c4cccnc4)c3)c2[C@@H]1CCO (some centres not stated),-27.5%,.,.,.,.,.
COc1cccc(-n2c(-c3ccccc3)c[nH]c2=S)c1,-14.0%,2.0%,-9.9%,44.7µM*,?,-4.8%
c1ccc(-c2[nH]ncc2-c2ccnc3ccccc23)nc1,.,.,-5.8%,0.6%,.,.
CCOC(=O)c1sc(NC(=O)c2ccc(OC)cc2)nc1C,6.8%,2.0%,19.5%,1.0%,-9.6%,-6.2%
COc1ccc(/C=C/C(=O)Oc2ccc(C)c(C)c2)cc1OC,-6.0%,9.4%[57.1 µM],-10.1%,8.91µM*,20.7%[57.1 µM],12.9%
COCCn1c(SCC(=O)NCCc2ccccc2)nnc1-c1ccco1,-6.4%,-1.4%,17.8%,-22.1%,?,0.5%
Oc1ccc(NCc2ccccc2OCc2ccccc2F)cc1,-11.0%,-2.1%,39.8µM*,?,?,12.1%
C=CCn1c(-c2ccccc2)c[nH]c1=S,-12.8%,29.7%,-2.0%,79.4µM*,15.2%,6.2%
Cc1nnc(SCC(=O)c2ccc(S(=O)(=O)N3CCOCC3)cc2)n1-c1ccccc1,-21.7%,3.6%,?,31.6µM*,?,0.0%
SMILES,PLK1 PBD inh,TrxR1 substrate,VDR inhibitor,Sfp PPTase inh,rTrxR1 inhibitor,mIDH1 inhibitor
CCOc1ccccc1-n1nnc(-c2nc(-c3ccccc3)no2)c1N,.,3.4%,4.0%,.,23.6%,-3.1%
O=C1SC(SC(=Nc2ccccc2)Nc2ccccc2)C(=O)N1c1ccccc1 (configuration not stated),6.7µM*,0.5%,89.1µM*,-19.5%,11.8%,1.1%
CC1CCN(C(=O)CSc2nnc(CN3CCOCC3)n2-c2ccccc2)CC1,-9.3%,6.6%,-7.7%,70.8µM*,-5.2%,1.6%
COc1ccc(-c2ncc3ccccn23)cc1,-11.1%,7.1%[57.1 µM],8.1%,79.4µM*,1.9%[57.1 µM],-1.8%
COc1ccc(NCc2cccn2-c2nnc(N3CCCCCC3)s2)cc1,.,-11.8%,-1.7%,.,-4.0%,-2.6%
CCCn1nnc(NC(=S)NC(=O)CC)n1,0.1%,-2.9%,9.0%,39.8µM*,-27.0%,-0.2%
O=C(O)C1CC(=O)N(Cc2ccc(F)cc2)C1 (configuration not stated),26.7µM*,9.9%[57.1 µM],-12.1%,0.3%,11.6%[57.1 µM],-1.3%
COc1ccc(S(=O)(=O)N2CCCCC2)cc1NC(=O)c1c(F)cccc1Cl,-3.9%,-5.0%,6.0%,.,7.9%,-7.2%
O=C(O)C(Cc1ccccc1)N1C(=O)/C(=C/c2cccs2)SC1=S (configuration not stated),?,-0.5%[57.1 µM],79.4µM*,-21.7%,7.8%[57.1 µM],0.8%
CC(C)(C)c1ccc2c(c1)OC(C(=O)N/N=C\c1ccccn1)CO2 (configuration not stated),-8.3%,-11.2%,-14.2%,10.4%,5.4%,1.5%
O=C(Nc1ccc(Br)cc1F)N1CCC(CN2CCCC2)CC1,.,-1.0%,5.0%,.,-13.0%,10.0%
Cc1ccc(C2=NNC(=Nc3ccc(F)cc3)SC2)cc1,?,-0.1%[57.1 µM],-3.4%,?,8.9%[57.1 µM],?
O=C(/C=C/[C@H]1O[C@@H](n2ccc(=O)[nH]c2=O)[C@H](O)[C@@H]1O)NCc1ccccc1,-7.1%,.,.,.,.,.
O=C(CNC(c1ccccc1)c1ccccc1)Nc1ccccc1F,-7.1%,-10.1%,26.4%,5.3%,2.9%,-0.3%
CC(C)(C)c1cnnn1-c1ccc(C=O)cc1,-10.1%,2.7%,-1.8%,21.9%,22.0%,-1.2%
CCCCCCCCC1=NCCc2c1[nH]c1ccccc21,23.8µM*,7.1%,?,56.2µM*,18.3%,-7.6%
O=C(CNC(=O)c1ccccc1)Sc1ccccc1,4.74µM*,3.9%,44.7µM*,.,12.6µM*,2.0%
CC1CCCN(CCC(=O)c2ccccc2)C1 (configuration not stated),13.4µM*,3.2%[2.29 µM],-1.9%,.,?,-13.2%
COc1ccc(C2C3=C(CC(c4ccco4)CC3=O)Nc3ccccc3N2C(C)=O)cc1 (configuration not stated),3.9%,2.8%[57.1 µM],-1.1%,14.3%,2.0%[57.1 µM],-3.0%
c1ccc(SCc2nc(-c3ccncc3)no2)cc1,13.4µM*,9.1%,-8.2%,-18.7%,28.6%,2.2%
O=C(CSc1nnc(-c2cc3ccccc3cc2O)n1Cc1ccco1)N1CCc2ccccc2C1,-19.0%,6.6%[57.1 µM],3.7%,44.7µM*,?,2.8%
